# Assay outcomes deposited in PubChem BioAssay by Broad Institute.
# C diff HTS = blocks growth of Clostridium difficile | Clostridium difficile clinical isolate growth, OD600, 24 h; stronger effect = lower value | growth activity, negative = inhibition, % at 16 µg/mL (by protocol) | 0.25% of 86,000 active | AID 1259249;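 active means mean growth activity at or below -80% and every replicate also at or below -80%; inconclusive means mean at or below -80% but some replicate above -80%; inactive means mean growth activity above -80%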
# Pf Dd2 growth = blocks growth of Plasmodium falciparum Dd2 parasites | P. falciparum Dd2 growth, SYBR Green, 72 h; stronger effect = lower value | activity change, % at 10 µM | 2.3% of 94,000 active | AID 1159554; in the data active means activity change below about -80%; inconclusive means no clear call, values can overlap the other calls
# T cruzi growth-1 = blocks T. cruzi growth in NIH3T3 culture; T. cruzi beta-gal in NIH3T3, GalScreen luminescence, 90 h; inhibition, % at 8.34 µM; 5.9% of 77,000 active; AID 624255;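 active means mean inhibition above about 93%, with at least 55% of replicates each passing it, limit read from the data, passing the limit was not always enough; inconclusive means only one of those two conditions holds; inactive means neither condition holds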
# T cruzi growth-2 = blocks T. cruzi growth in NIH3T3 host cells | shares compounds with T cruzi growth-1 | T. cruzi beta-gal in NIH3T3, GalScreen luminescence, 90 h | inhibition, % at 8.35 µM | 72% of 5,600 active;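 active means mean replicate inhibition above about 95% and at least 55% of replicates individually reaching it, limit read from the data; inconclusive means only one of the two criteria is met; inactive means neither criterion is met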
# T cruzi growth-3 = Trypanosoma cruzi proliferation inhibition; shares compounds with T cruzi growth-1; 21% of 5,600 active; inhibition, % at 2.09 µM; AID 651740; T. cruzi beta-gal in NIH3T3, GalScreen luminescence, 90 h;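 active means mean inhibition above about 95%, with at least 55% of replicates also reaching it, limit read from the data; inconclusive means meets just one of the two conditions; inactive means meets neither condition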
# NIH3T3 tox = NIH/3T3 (mouse) viability loss; cytotoxicity (signal decrease), % at 8.35 µM; 14% of 5,600 active; NIH/3T3 viability, CellTiter-Glo ATP luminescence, 90 h; shares compounds with T cruzi growth-1;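 active means mean signal decrease across replicates above about 35% based on untreated-well scatter, with enough replicates individually passing, limit read from the data; inconclusive means no rule stated though some were filed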
# NIH3T3 tox 2 = NIH/3T3 (mouse) viability loss; 56% of 5,600 active; shares compounds with T cruzi growth-1; inhibition, % at 24.9 µM; NIH/3T3 viability, CellTiter-Glo ATP luminescence, 90 h;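 active means mean loss of cell viability signal at or above a set limit, and enough replicates individually reaching it; inconclusive means meets only the mean limit or only the replicate share; inactive means meets neither condition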
# A number is an active result; n = inactive; u = inconclusive; x = not tested or not shown. An excerpt weighted towards active compounds, which were near 6.8% of everything screened.
SMILES,C diff HTS,Pf Dd2 growth,T cruzi growth-1,T cruzi growth-2,T cruzi growth-3,NIH3T3 tox,NIH3T3 tox 2
COc1ccc(-c2ccc([C@H]3[C@@H](CO)N4CCCCN(S(=O)(=O)c5cccs5)C[C@H]34)cc2)cc1,n,n,105,106,n,n,105
O=C(Nc1ccccc1)N1CCCCN2[C@H](C1)[C@@H](c1ccc(-c3ccccc3F)cc1)[C@@H]2CO,n,n,n,x,x,x,x
Cc1cccc(-c2ccc([C@H]3[C@H]4CN(S(=O)(=O)c5cccs5)CCCCN4[C@H]3CO)cc2)c1,n,n,107,103,99,n,46
O=C(Nc1cc(F)ccc1F)N1CCCCN2[C@H](C1)[C@H](c1ccc(C3=CCCCC3)cc1)[C@@H]2CO,n,n,n,x,x,x,x
C[C@@H]1CN([C@H](C)CO)C(=O)Cc2cc(NS(C)(=O)=O)ccc2O[C@H]1CN(C)Cc1ccc(-c2ccccc2)cc1,n,n,n,x,x,x,x
O=C1CS(=O)(=O)C(c2ccccc2)N1c1cccc(Cl)c1 (stereo unspecified),n,x,x,x,x,x,x
C[C@@H]1CN([C@@H](C)CO)C(=O)c2cc(NS(=O)(=O)c3ccc(F)cc3)ccc2O[C@@H]1CN(C)S(=O)(=O)c1cn(C)cn1,n,n,n,x,x,x,x
Cc1ccc(S(=O)(=O)Nc2ccc3c(c2)C(=O)N([C@H](C)CO)C[C@H](C)[C@H](CN(C)Cc2ccc(C(F)(F)F)cc2)O3)cc1,x,n,97,98,n,n,103
Cc1ccc(S(=O)(=O)N(C)C[C@H]2OCCCC[C@@H](C)Oc3ccc(NC(=O)Nc4ccccc4)cc3C(=O)N([C@H](C)CO)C[C@H]2C)cc1,n,-87,113,109,108,n,n
C[C@@H]1CN([C@@H](C)CO)C(=O)c2cc(NC(=O)NC3CCCCC3)ccc2O[C@@H](C)CCCCO[C@@H]1CN(C)CC1CCCCC1,x,n,n,x,x,x,x
CCCC#Cc1ccc2c(c1)O[C@H](CN(C)Cc1ccncc1)[C@@H](C)CN([C@@H](C)CO)S2(=O)=O,n,n,121.4,105.6,100.6,42.2,104.0
C[C@H](CO)N1C[C@H](C)[C@@H](CN(C)C(=O)Nc2ccc(C(F)(F)F)cc2)OCCCC[C@H](C)Oc2ccc(NS(=O)(=O)c3ccc(Cl)cc3)cc2C1=O,n,n,n,x,x,x,x
CS(=O)(=O)N1[C@H](C#N)[C@H](c2ccc(C#CC3CCCCC3)cc2)[C@@H]1CO,n,n,u,101,107,n,42
COc1ccc(CN(C)C[C@H]2OCCCC[C@@H](C)Oc3ccc(NC(=O)Nc4ccc(F)cc4)cc3C(=O)N([C@H](C)CO)C[C@H]2C)cc1,n,n,n,x,x,x,x
COc1ccc(CN(C)C[C@@H]2Oc3ccc(NS(=O)(=O)c4ccc(C)cc4)cc3CC(=O)N([C@H](C)CO)C[C@H]2C)cc1,n,n,110,114,106,n,n
C[C@@H]1CN([C@H](C)CO)C(=O)Cc2cc(NC(=O)Nc3ccc(F)cc3)ccc2O[C@@H]1CN(C)CC1CCCCC1,n,n,n,x,x,x,x
COc1ccc(C#Cc2ccc([C@H]3[C@H](CO)N4CCCCN(Cc5ccncc5)C[C@@H]34)cc2)cc1,n,n,90,109,n,49,105
C[C@@H]1CN([C@H](C)CO)S(=O)(=O)c2ccc(C3=CCCCC3)cc2O[C@@H]1CN(C)Cc1ccccc1F,n,n,x,x,x,x,x
C[C@@H]1CN([C@H](C)CO)S(=O)(=O)c2ccc(C#Cc3ccccn3)cc2O[C@@H]1CN(C)C,n,n,x,x,x,x,x
COc1cccc(NC(=O)N(C)C[C@H]2Oc3ncc(C#Cc4ccncc4)cc3C(=O)N([C@H](C)CO)C[C@H]2C)c1,n,n,x,x,x,x,x
C[C@@H]1CCCCO[C@H](CN(C)S(=O)(=O)c2cn(C)cn2)[C@@H](C)CN([C@@H](C)CO)C(=O)c2cc(NS(=O)(=O)c3cn(C)cn3)ccc2O1,n,n,n,x,x,x,x
CCCC#Cc1ccc([C@@H]2[C@@H](C#N)N(C(=O)C3CC3)[C@@H]2CO)cc1,n,n,n,x,x,x,x
CCCC#Cc1ccc([C@@H]2[C@H](CO)N3CCCCN(CC4CC4)C[C@@H]23)cc1,n,n,n,x,x,x,x
CC(=O)N(C)C[C@H]1Oc2cc(-c3cncnc3)ccc2S(=O)(=O)N([C@@H](C)CO)C[C@@H]1C,n,n,n,x,x,x,x
COc1ccc2c3c([nH]c2c1)[C@H](CO)N(S(=O)(=O)c1ccc(C)cc1)CC31CN(C(=O)Cc2cccnc2)C1,n,n,x,x,x,x,x
SMILES,C diff HTS,Pf Dd2 growth,T cruzi growth-1,T cruzi growth-2,T cruzi growth-3,NIH3T3 tox,NIH3T3 tox 2
COc1cccc(CN(C)C[C@@H]2OCc3ccccc3-c3c(n(C)c4ccccc34)C(=O)N([C@@H](C)CO)C[C@H]2C)c1,n,n,x,x,x,x,x
C[C@H](CO)N1C[C@H](C)[C@@H](CN(C)C(=O)c2ccc(F)cc2)Oc2cc(C3=CCCCC3)ccc2S1(=O)=O,n,n,u,110.2,n,n,47.6
Cc1ccccc1S(=O)(=O)N1CCCCN2[C@H](C1)[C@H](c1ccc(-c3ccccc3)cc1)[C@@H]2CO,n,n,107,102,n,n,48
COCC(=O)N1[C@H](CO)[C@@H](c2ccc(C3=CCCCC3)cc2)[C@@H]1C#N,n,n,u,108,n,n,n
CC=Cc1ccc2n(c1=O)C[C@@H]1[C@@H](CO)[C@H](C(=O)NCC3CC3)[C@H]2N1Cc1cccnc1 (mixture of isomers),n,n,n,x,x,x,x
C[C@H]1CN([C@@H](C)CO)C(=O)c2cccc(NS(=O)(=O)c3ccc(F)cc3)c2O[C@@H]1CN(C)Cc1ccc(C(=O)Nc2ccccc2N)cc1,n,n,x,x,x,x,x
C[C@H]1CN([C@@H](C)CO)C(=O)c2cc(NC(=O)Cc3ccccc3)ccc2O[C@@H]1CN(C)CC1CC1,n,n,x,x,x,x,x
CO[C@H]1CN(C)C(=O)c2cc(NS(C)(=O)=O)ccc2OC[C@@H](C)N(C(=O)C2CCCC2)C[C@@H]1C,x,x,n,x,x,x,x
C[C@H]1CCCCO[C@@H](CN(C)C(=O)NC2CCCCC2)[C@@H](C)CN([C@@H](C)CO)C(=O)c2cc(NS(C)(=O)=O)ccc2O1,n,n,n,x,x,x,x
C[C@H](O)C#Cc1ccc([C@H]2[C@H](CO)N3CCCCN(C(=O)Nc4ccccc4)C[C@@H]23)cc1,n,n,n,x,x,x,x
CCCN(C)C[C@H]1OCc2cnnn2CCCC(=O)N([C@H](C)CO)C[C@H]1C,x,n,n,x,x,x,x
CN1[C@@H]2c3ccc(C4=CCCCC4)c(=O)n3C[C@@H]2[C@@H](CO)[C@@H]1C(=O)NCc1ccccc1,n,n,103,96,n,n,n
